The source made the active and inactive calls. Unless noted, how the calls were made is not given here.
Legend:
[1] = liver-stage malaria parasite load reduction – cell-based, known kinase inhibitor set, luminescence, hepatoma host viability (AID 624392); conditions: Plasmodium liver stage in hepatoma cells, luciferase luminescence, concentration not given here; liver cell % of control: measured here: host liver cell viability; parasite % of control: stronger effect = lower value;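 further: infected cells incubated roughly two days before readout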
[2] = altered dexamethasone sensitivity, NF-kB reporter, cell-based, luciferase, IL-1B stimulus (AID 624486); conditions: IL-1B + dexamethasone, luminescence; percent of negative control (+Dex): actives lie on both sides, concentration not given here; z-score: measured here: IL-1B alone, no Dex;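 on percent of negative control (+Dex): 100% = mean signal of vehicle control wells on the plate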
[3] = C. elegans survival during P. aeruginosa infection – whole organism (AID 651566);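 further: tested at 14 µM; sign flipped so higher z means a lower ratio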; conditions: C. elegans killed by P. aeruginosa, survival ratio
[4] = pro-inflammatory signaling induction in mouse macrophages – cell-based, murine, luminescence (AID 652131); conditions: murine macrophage pro-inflammatory reporter, stronger effect = higher value
[5] = target: Cellular tumor antigen p53 (Homo sapiens) (UniProt P04637); test: GFP-p53 level modulators in HPV16+ cells – imaging, known kinase inhibitor set, EGFP/DsRed ratio (AID 1053116); conditions: GFP-p53 stability, stronger effect = higher value; EGFP object count: measured here: GFP-p53 positive objects count;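 further: cells exposed to compounds for 24 h at 37 °C before reading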
[6] = inducers of IRF3 signaling, differentiated THP-1 – cell-based, PMA-stimulated THP-1, luminescence (AID 1053176); conditions: PMA-differentiated THP-1, IRF3 reporter luminescence; stronger effect = higher value
[7] = MELAS cybrid and Rieske KO viability enhancers – cell-based, MELAS cybrids, Rieske KO mouse fibroblasts, CellTiter-Glo, primary screen (AID 1508586;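 active means mean z-score across replicates of 1.96 or higher in either the MELAS or the Rieske mutant cell line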;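 further: z relative to plate mean and SD of compound and empty wells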); conditions: low glucose
[8] = MELAS cybrid survival, CellTiter-Glo 48 h, stronger effect = higher value
[9] = Rieske KO mouse fibroblast survival, CellTiter-Glo 72 h

Chain of Cellular tumor antigen p53 (Homo sapiens) (P04637 whole entry, looked up): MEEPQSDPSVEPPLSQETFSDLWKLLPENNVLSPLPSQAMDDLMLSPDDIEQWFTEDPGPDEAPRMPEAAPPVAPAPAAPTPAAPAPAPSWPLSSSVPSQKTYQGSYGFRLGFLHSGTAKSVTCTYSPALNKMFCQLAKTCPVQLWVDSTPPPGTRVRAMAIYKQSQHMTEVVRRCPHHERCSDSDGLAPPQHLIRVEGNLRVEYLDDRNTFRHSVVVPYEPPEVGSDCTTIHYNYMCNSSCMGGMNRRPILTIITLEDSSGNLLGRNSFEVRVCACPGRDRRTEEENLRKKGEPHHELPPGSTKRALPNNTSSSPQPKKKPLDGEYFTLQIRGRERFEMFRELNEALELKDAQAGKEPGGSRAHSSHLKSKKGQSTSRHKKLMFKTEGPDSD

SMILES | liver cell % of control [1] | parasite % of control [1] | percent of negative control (+Dex) [2] | z-score [2] | z-score [3] | z-score [4] | EGFP object count [5] | EGFP/DsRed ratio [5] | fraction signal [6] | z-score [7, 8] | z-score [7, 9]
Fc1cccc(COc2ccc(Nc3ncnc4sc(-c5cccs5)cc34)cc2Cl)c1 | 71.8% | 60.1% (inactive) | 92% (inactive) | 0.005 | 0.99 (inactive) | -0.373 (inactive) | 5 | 0.0533 (inactive) | -0.0045 (inactive) | -0.00271 (inactive) | -0.496
O=C1Nc2ccccc2/C1=C1\CCc2cc(O)ccc21 | 77.7% | 108% (inactive) | 114% (inactive) | 1.81 | -1.72 (inactive) | 3.73 (inactive) | 8.5 | 0.108 (inactive) | -0.013 (inactive) | -0.0823 (inactive) | -0.0427
CCn1c(-c2nonc2N)nc2c(C#CC(C)(C)O)nc(OC[C@@H](N)c3ccccc3)cc21 | 87.1% | 48.7% (inactive) | 108% (inactive) | 3.72 | 0.96 (inactive) | -1.1 (inactive) | 19.5 | 0.658 (inactive) | -0.0095 (inactive) | -0.774 (inactive) | 0.238
CC(C)c1ccc(Nc2nccc(-c3cnn4ncccc34)n2)cc1 | 146% | 13.9% (active) | 12.5% (active) | -8.57 | 0.07 (inactive) | -1.83 (inactive) | 3.5 | 0.181 (inactive) | -0.005 (inactive) | 0.723 (inactive) | -0.0455
NS(=O)(=O)c1cccc(-c2cc3ccncc3cc2OCc2ccccc2)c1 | 147% | 183% (inactive) | 95% (inactive) | 0.36 | 1.48 (inactive) | -0.246 (inactive) | 3.5 | 0.215 (inactive) | -0.012 (inactive) | 2.15 (active) | 0.958
CC(C)COC(=O)c1ccc2[nH]c(O)c(C=Nc3ccc(S(N)(=O)=O)cc3)c2c1 | 61% | 105% (inactive) | 108% (inactive) | 0.975 | 0.47 (inactive) | -1.9 (inactive) | 3.5 | 0.0968 (inactive) | -0.013 (inactive) | -0.896 (inactive) | 0.112
COc1cc(Nc2ncc3c(C)nc(-c4cccc(Oc5ccccc5)c4)n3n2)cc(OC)c1OC | 92.5% | 147% (inactive) | 77% (inactive) | -1.34 | 0.075 (inactive) | -0.606 (inactive) | 8.5 | 0.0854 (inactive) | 0 (inactive) | 0.38 (inactive) | 0.0156
CS(=O)(=O)Nc1ccc(-c2ccc3c(NC(=O)C4CC4)n[nH]c3c2)cc1 | 98.9% | 96.9% (inactive) | 94% (inactive) | 0.82 | 0.39 (inactive) | -0.745 (inactive) | 3 | 0.0815 (inactive) | -0.009 (inactive) | 0.24 (inactive) | -0.0618
CCn1c(-c2nonc2N)nc2c(N3CCCC3)nccc21 | 90.8% | 137% (inactive) | 80.5% (inactive) | -0.655 | -0.89 (inactive) | 1.27 (inactive) | 3 | 0.0699 (inactive) | -0.004 (inactive) | 0.113 (inactive) | -0.0304
O=C(O[C@H]1CN[C@H](C#Cc2cc3ncnc(Nc4ccc5c(cnn5Cc5ccccc5)c4)c3s2)C1)N1CCOCC1 | 118% | 137% (inactive) | 58% (inactive) | -2.13 | 1.08 (inactive) | -0.862 (inactive) | 3 | 0.0849 (inactive) | -0.0115 (inactive) | 0.875 (inactive) | -0.356
CCS(=O)(=O)c1ccc(OC)c(Nc2nccc(N(C)c3ccc4c(C)[nH]nc4c3)n2)c1 | 95.1% | 145% (inactive) | 92% (inactive) | -0.36 | -0.175 (inactive) | 2.99 (inactive) | 2.5 | 0.0751 (inactive) | -0.01 (inactive) | 1.33 (inactive) | 0.00494
COC(=O)Nc1nc2ccc(Oc3ccc(NC(=O)Nc4cc(C(F)(F)F)ccc4F)cc3)cc2s1 | 100% | 360% (inactive) | 120% (inactive) | -1.24 | -0.21 (inactive) | -0.073 (inactive) | 18.5 | 0.414 (inactive) | 0 (inactive) | -0.628 (inactive) | -0.719
COc1ccc(-c2nn3ncccc3c2-c2ccnc(Nc3ccc(Cl)c(C(F)(F)F)c3)n2)cc1 | 101% | 87.8% (inactive) | 98% (inactive) | 0.34 | -1.15 (inactive) | -0.74 (inactive) | 2.5 | 0.0806 (inactive) | -0.0025 (inactive) | 1.48 (inactive) | -0.347
COc1cc(N2CCN(C(C)C)CC2)ccc1Nc1nc(Nc2ccc(F)cc2C(=O)NC[C@@H](O)CO)c2cc[nH]c2n1 | 85% | 330% (inactive) | 103% (inactive) | 0 | -0.875 (inactive) | -0.151 (inactive) | 3.5 | 0.273 (inactive) | 0 (inactive) | -0.811 (inactive) | 0.239
c1ccc(COc2ccc(Nc3ncnc4ccc(-c5ccco5)cc34)cc2)cc1 | 99% | 71.7% (inactive) | 106% (inactive) | 1.01 | 0.34 (inactive) | -1.14 (inactive) | 3 | 0.073 (inactive) | 0.006 (inactive) | -0.351 (inactive) | -0.356
CN1CCC(n2cnc(-c3ccc(F)cc3)c2-c2ccnc(Nc3ccccc3)n2)CC1 | 67.1% | 74.5% (inactive) | 101% (inactive) | -0.08 | 0.955 (inactive) | 0.813 (inactive) | 3 | 0.0706 (inactive) | 0.005 (inactive) | -0.528 (inactive) | -0.322
COc1cc2ncn(-c3cc(OCc4cccs4)c(C(N)=O)s3)c2cc1OC | 107% | 69% (inactive) | 111% (inactive) | 0.28 | -0.19 (inactive) | -0.264 (inactive) | 3.5 | 0.163 (inactive) | -0.0075 (inactive) | -0.262 (inactive) | -0.175
FC(F)(F)c1ccc(-c2nn3ncccc3c2-c2ccnc(Nc3ccc4c(c3)OCCO4)n2)cc1 | 105% | 77.8% (inactive) | 110% (inactive) | 0.735 | -0.48 (inactive) | 0.358 (inactive) | 5 | 0.479 (inactive) | 0.001 (inactive) | 0.512 (inactive) | 0.23
O=C1NC(=O)C(c2ccccc2Cl)=C1Nc1cccc(O)c1 | 91.7% | 148% (inactive) | 88% (inactive) | -0.19 | -0.34 (inactive) | 0.132 (inactive) | 5.5 | 0.0989 (inactive) | -0.003 (inactive) | -0.289 (inactive) | -0.424
Nc1nc(-c2ccc3c(c2)/C(=C\c2cc(Br)c(O)c(Br)c2)C(=O)N3)cs1 | 70.8% | 79.2% (inactive) | 86.5% (inactive) | -0.23 | 0.35 (inactive) | 2.85 (inactive) | 5.5 | 0.264 (inactive) | -0.002 (inactive) | -0.944 (inactive) | -0.14
Cc1c2ccc(N(C)c3ccnc(Nc4cccc(S(N)(=O)=O)c4)n3)cc2nn1C | 94.3% | 100% (inactive) | 94% (inactive) | 0.455 | 1 (inactive) | -0.277 (inactive) | 3.5 | 0.0613 (inactive) | 0.0015 (inactive) | -1.32 (inactive) | -0.151
CCn1c(-c2nonc2N)nc2cncc(C(=O)N3CC[C@H](N)C3)c21 | 108% | 146% (inactive) | 76.5% (inactive) | -2.08 | -0.435 (inactive) | 1.55 (inactive) | 4 | 0.0807 (inactive) | -0.0035 (inactive) | -0.752 (inactive) | -0.175
Nc1nccc(-c2c(-c3ccc(F)cc3)ncn2C2CCC(O)CC2)n1 (centres undefined) | 93% | 24.7% (inactive) | 110% (inactive) | 1.26 | 0.765 (inactive) | 2.25 (inactive) | 2 | 0.124 (inactive) | -0.0025 (inactive) | -1.17 (inactive) | -0.368
COc1cc2c(cc1Nc1nc(N3CCc4ccccc43)c3cc[nH]c3n1)N(C(=O)CN(C)C)CC2 | 75% | 160% (inactive) | 104% (inactive) | 0.675 | 0.56 (inactive) | 0.168 (inactive) | 16.5 | 1.27 (inactive) | -0.0105 (inactive) | -0.598 | 2.39
O=C(Nc1n[nH]c2nc(-c3ccco3)ccc12)C1CC1 | 201% | 24% (inactive) | 104% (inactive) | -0.105 | -0.7 (inactive) | 0.373 (inactive) | 2 | 0.0203 (inactive) | -0.008 (inactive) | -0.235 (inactive) | -0.343
O=C(O[C@H]1CN[C@H](C#Cc2cc3ncnc(Nc4ccc(Cc5ccccc5)cc4)c3s2)C1)N1CCOCC1 | 106% | 85.4% (inactive) | 88% (inactive) | -1.34 | -0.335 (inactive) | 0.302 (inactive) | 5.5 | 0.104 (inactive) | -0.006 (inactive) | -0.24 (inactive) | -0.218
Nc1ncnc2occ(-c3ccc(NC(=O)Nc4cc(C(F)(F)F)cc(C(F)(F)F)c4)cc3)c12 | 58.8% | 11.2% (inactive) | 77.5% (inactive) | -2.48 | -0.205 (inactive) | -1.51 (inactive) | 2 | 0.014 (inactive) | -0.006 (inactive) | -0.873 (inactive) | -0.237
N#Cc1c(NC(=O)CN2CCOCC2)sc2c1CCCC2 | 105% | 134% (inactive) | 98% (inactive) | -0.1 | 0.4 (inactive) | 0.254 (inactive) | 3.5 | 0.0894 (inactive) | 0.0015 (inactive) | -0.581 (inactive) | -0.17
NC(=O)c1ccc2c(-c3ccnc(NCCCO)n3)c(-c3ccc(F)cc3)nn2c1 | 85.3% | 58.4% (inactive) | 106% (inactive) | 0.705 | -0.18 (inactive) | 0.119 (inactive) | 4 | 0.0827 (inactive) | 0.003 (inactive) | -0.11 (inactive) | -0.24
